Assay results from ChEMBL document CHEMBL3988442, “University of Dundee, Small-Polar-MMV Screening Library” (2021).
Out of some 38,000 compounds screened, about 1,200 (3.2%) showed an effect of 50% or more. The median lay at about -58%. For the sample, strong results were picked, then their nearest neighbours and some compounds at random.

System: Plasmodium falciparum
Assay: Calibr Malaria Delayed Death Assay SOP
Type: functional, organism-based
Parameters: scale not given: in the data most compounds retested in dose-response had high values
Settings: concentration 4.99e-06 (unit not given; other assays of the set use mol/L)

SMILES	Percent Effect [%]
Cc1nn(Cc2ccc(C(=O)NCCCN3CCCC3=O)o2)c(C)c1Br	-82.86
Clc1ccc(CN2CCCC(Cn3cncn3)C2)c2ncccc12 (stereo not drawn)	63.13
COc1ccnc(NC(Cc2ccccc2)C(N)=O)n1 (stereo not drawn)	-102.6
N[C@H]1CN(Cc2cnc(N3CCCC3)nc2)C[C@@H]1C1CC1	-9.289
CS(=O)(=O)c1ccccc1-n1cc(NC(=O)CC2C=CCC2)cn1 (stereo not drawn)	-87.45
Cc1ccoc1C(=O)N1CC[C@H]2[C@H](C[C@@H](CN3CCCC3)N2C)C1.O=C(O)C(F)(F)F.O=C(O)C(F)(F)F	-53.97
CCC(CNC1CCN(C(=O)N(C)C)CC1)Oc1ccccc1C (stereo not drawn)	72.22
COc1ccc(CCC(C)Nc2cccc(SC)c2)cc1 (stereo not drawn)	-91.4
O=C(c1ccon1)N1CCN(c2ccncc2Cl)CC1	-22.81
CC(C)(C)n1cc(C2=CCN(CCc3ccccn3)CC2)cn1	43.76
Clc1snnc1CN(Cc1cccs1)C1CC1	-103.1
CCN1CCN(c2ccc(NC(C)c3nc(C(C)C)no3)c(C)c2)CC1 (stereo not drawn)	-29.45
CC(C)c1nc(C2CCCN(c3nccc(C(F)(F)F)n3)C2)no1 (stereo not drawn)	-82.41
Cc1cc(N2CCCC(c3[nH]ncc3Cc3ccccc3)C2)nc(N)n1 (stereo not drawn)	72.87
CN(C)C(=O)N1CCN(CCn2nc3ccccn3c2=O)CC1	-59.88
CCc1nc(C(=O)N2CCN(C)c3ccccc32)c[nH]1	-108.8
CCc1nc(CNc2ccc(F)c(F)c2)no1	-20.9
Cc1cnn(CC2CCCCN2Cc2ncc(C(C)(C)C)o2)c1 (stereo not drawn)	9.696
c1cnn(CCNCc2cnc(N3CCCC3)nc2)c1	-23.83
Cc1cc(C)n(-c2cncc(NCCC(=O)NC(C)C)n2)n1	-25.6
COCCNC(=O)[C@@H]1CCO[C@@H]2CCN(Cc3cnn(C)c3)C[C@@H]21	-0.06334
CN(Cc1ccco1)[C@@H]1CN(Cc2cccs2)C[C@@H]2CCCO[C@@H]21.O=C(O)C(F)(F)F.O=C(O)C(F)(F)F	64.28
O=C(C1CCOCC1)N1CC[C@@H](N2CCOCC2)[C@@H]1Cc1ccccc1	3.107
CN1CCN(CC(NCc2ccc(F)cc2)c2ccccc2)CC1 (stereo not drawn)	-91.46
Cc1ccc(CN2Cc3nccn3CC(Cn3cncn3)C2)s1.O=C(O)C(F)(F)F (stereo not drawn)	-180.8
CN(Cc1cnn(C)c1)C(=O)CCc1ccc2c(c1)OCO2	-45.89

SMILES	Percent Effect [%]
CC(NCc1ccc(OCC(N)=O)cc1)c1ccc(Cl)cc1.Cl (stereo not drawn)	12.76
CCN1CCN(C[C@H]2CC[C@@H](Cc3ccc4c(c3)OCO4)O2)CC1	-22.56
O=C(O)C(F)(F)F.O=S(=O)(C1CC1)N1CCO[C@H]2[C@H](Oc3cccnc3)CC[C@@H]21	-58.06
Cc1cnn(CC2CCCN2Cc2nc3ccccc3nc2C)c1 (stereo not drawn)	-94.42
C[C@@H]1CN(C2(C(=O)N3CCSCC3)Cc3ccccc3C2)C[C@H](C)O1	-246.9
CN1CCN(Cc2ccc(Cl)cc2)CC1C(=O)O (stereo not drawn)	-101.8
O=c1c2ccc(Cl)cc2ncn1CCCN1CCCCC1CO (stereo not drawn)	-12.14
CCn1c(C2CCN(C(=O)c3cc(CC(C)C)no3)CC2)nn(C)c1=O	-42.91
CCc1ccc(C(C)NCc2nccn2Cc2ccccc2)o1 (stereo not drawn)	-17.05
CC(C)C1SCC(=O)Nc2c1cnn2-c1ccc(Cl)cc1F (stereo not drawn)	-28.94
CCOc1ccccc1CN(CC)Cc1ccc(S(C)(=O)=O)cc1	-21.06
O=C(c1cnc(C2CC2)nc1O)N1CCN(Cc2ccccc2F)CC1	-42.64
Cc1ccc(CN2CC[C@H]3CO[C@H](CN4CCCC4)[C@H]3C2)o1.O=C(O)C(F)(F)F.O=C(O)C(F)(F)F	27.44
Cc1ccc2c(c1)OCCCC2NC1CCN(C)CC1 (stereo not drawn)	47.45
Cc1cc(C2CCCN(CC(=O)Nc3nc4c(s3)CCC4)C2)n[nH]1 (stereo not drawn)	86.8
COc1ccccc1CNc1c(N2CCN(C(C)=O)CC2)c(=O)c1=O	-13.77
Cc1n[nH]c(C)c1CNCC(O)c1ccc(F)c(F)c1 (stereo not drawn)	14.72
Cc1[nH]c2ccccc2c1-c1ccnc(N[C@@H](CO)C(C)C)n1	-14.55
N#Cc1c(CN2CCCC2Cn2cccn2)cn2ccccc12 (stereo not drawn)	-64.03
Cc1cnc(N2CCC(OCCN3CCCCC3)C2)nc1C (stereo not drawn)	23.23
OC1(CN2CCCC2)CCCN(Cc2cnc(-c3ccco3)nc2)C1 (stereo not drawn)	-86.93
CCOC(=O)Cn1ccc(NC(=O)Cc2ccccc2F)n1	-129.4
COc1ccc2ccccc2c1CNCC1CCS(=O)(=O)C1.Cl (stereo not drawn)	66.1
c1ccc2oc(CCCN3CCc4cncnc4C3)nc2c1	-82.49
COc1ccc(OCC2CCCN(c3nc(CO)cs3)C2)cc1 (stereo not drawn)	-52
Cc1nnc(SCc2cccc(F)c2)n1CC(N)=O	-112.6

SMILES	Percent Effect [%]
Cl.OC(CNCc1ccccc1C(F)(F)F)c1ccccc1 (stereo not drawn)	81.89
c1cncc(NCCNC2CCCNC2)c1 (stereo not drawn)	-4.225
Cc1cccc(CN2C[C@H]3CCC[C@@]3(COCc3csc(C)n3)C2)n1.O=C(O)C(F)(F)F.O=C(O)C(F)(F)F	81.41
CC(C(=O)Nc1cc(F)ccc1F)N1CCN(Cc2ncc[nH]2)CC1 (stereo not drawn)	-135.8
CCN(C)C[C@@H]1CN(Cc2cccc(O)c2)C[C@@H]1CO	-20.19
Cc1ccc(N2CCC3(CCC(=O)N3Cc3ccncc3)CC2)nn1.O=C(O)C(F)(F)F	-132.1
CC(C)Cc1cc(C(=O)NCC2CCCN(Cc3ccco3)C2)on1 (stereo not drawn)	-23.35
CSc1cccc(NC(=O)CCC(=O)Nc2nccs2)c1	-6.233
CCCc1nc2c(c(C)c(C)n2Cc2ccncc2)c(N)c1CC	59.32
Cc1cc2nc(CN(C)c3ccc(Cl)cc3)cc(=O)n2o1	-90.64
Cc1nn(CC(C)C)c(N(C)C)c1CNCc1ccc(CO)c(F)c1	-6.96
COc1c(CNC2CCN(c3ncccn3)CC2)c(C)nn1C	-45.93
CCc1nc(C2CCCN2C(=O)CCCn2cccn2)no1 (stereo not drawn)	-167.4875
Clc1cccc(C(NCc2ncc[nH]2)c2ccccn2)c1 (stereo not drawn)	86.37
CN(C[C@H]1CN2CC[C@H]1C[C@@H]2CNC(=O)c1ccco1)c1ccccc1	70.91
O=C(c1ccnc(N2CCOC(C(F)(F)F)C2)c1)N1CCCC1 (stereo not drawn)	-34.44
COC(=O)C(O)C1CCN(CCc2ccncc2)CC1 (stereo not drawn)	-64.35
C1CC(CO[C@@H]2CC[C@H]3[C@H]2OCCN3CC2CCOCC2)CCO1.O=C(O)C(F)(F)F	-39.09
Cc1sc(NS(=O)(=O)c2ccccc2)nc1C(=O)NC1CC1	-59.95
O=C(c1cc2c(s1)CCCCC2)N1CCC(c2ncc[nH]2)CC1	-34.19
O=C(CCc1nc2cc(Br)cnc2[nH]1)NCCCN1CCOCC1	-51.18
O=C(c1cscn1)N1CCc2ncc(Cn3cncn3)n2CC1	-88.92
Cn1c2c(c(=O)n1C)CN(C(=O)c1cnccn1)CCC2	-106.6
CCN1CCC(CNCc2c[nH]nc2C(C)(C)C)C1.Cl (stereo not drawn)	-150.6
COc1ccc(C[C@H]2CN(c3nnc(C)s3)CC[C@@H]2OC)cc1.O=C(O)C(F)(F)F	-18.37
FC(F)(F)c1cccc(OC2CCN(Cc3ncc[nH]3)CC2)c1	-24.7

SMILES	Percent Effect [%]
CCOC(=O)Cc1csc(NC(=O)c2cc(=O)c(OC)c[nH]2)n1	-55.6
Clc1ccc(CN2CCC(C3CCN(Cc4cccnc4)CC3)C2)cc1 (stereo not drawn)	62.84
O=C(O)C(F)(F)F.c1cnc(N2CCOC3(CCN(CC4CCOC4)CC3)C2)nc1 (stereo not drawn)	-16.11
COCc1cc(CNCc2c(C)n(CC(C)C)c3ccccc23)n[nH]1	-32.81
O=C(NCc1ccccc1)NCC(O)c1cccc(F)c1 (stereo not drawn)	-134.7
Cc1cc(C)cc(CN2CCN(Cc3cc(C#N)n(C)c3)CC2=O)c1	14.32
c1cc(CNCC2CNc3ccnn3C2)cc(N2CCOCC2)n1 (stereo not drawn)	-156.8
Cc1nc(CN2CCCC2Cn2cccn2)nc2ccccc12 (stereo not drawn)	55.28
O=S1(=O)CCC(CNS(=O)(=O)N2CCc3ccccc3C2)C1 (stereo not drawn)	-112.5
CNC(=O)C1CCCN1c1nc(C)c2ccccc2n1 (stereo not drawn)	-23.49
O=S(=O)(c1cc(F)ccc1F)N1CCCC1c1ccco1 (stereo not drawn)	-139.7
CC1c2ncc(COCC3CC3)n2CCN1C(=O)c1ccnnc1 (stereo not drawn)	2.24
Cc1ccc(C(=O)N(C)Cc2csc(C)n2)c(=O)[nH]1	-148.4
c1csc(CN(Cc2ccsc2)CC2CCCO2)n1 (stereo not drawn)	-152.6
Cn1cc(N2CC3(CCN(Cc4ccccc4)CC3)OCC2=O)cn1.O=C(O)C(F)(F)F	-75.76
CC(C)(C)[S+]([O-])CCNC(=O)c1ccc(Cl)c2cccnc12 (stereo not drawn)	-47.19
CNC(=O)C1CCN(Cc2nc(-c3ccc(SC)cc3)oc2C)C1 (stereo not drawn)	-104
CC(O)CN1CCC(CNCc2cccc(Cl)c2)CC1 (stereo not drawn)	87.41
CN1CCCC1CCn1ccnc1-c1nc2ccccc2[nH]1 (stereo not drawn)	72.06
O=C(c1c[nH]c2ncccc12)N(Cc1ccco1)C1CCCC1	86.68
CCC(=O)N1CCC[C@]2(C(=O)N(C)C)CN(c3ccccn3)C[C@@H]2C1.O=C(O)C(F)(F)F	-7.405
FC(F)(F)C1CN(Cc2cccc(OCc3ccccn3)c2)CCO1 (stereo not drawn)	-40.76
Cc1nc(CN2CCCC2c2ccsc2)nc2ccccc12 (stereo not drawn)	24.09
Cc1nn(Cn2ccc(C(=O)N3CCOCC3)n2)c(C)c1Cl	-94.44
CN(Cc1ccco1)[C@@H]1CN(Cc2ccc(F)cc2)[C@@H]2CCCO[C@H]12.O=C(O)C(F)(F)F.O=C(O)C(F)(F)F	54.29
